GSH fluor: GSH bead compound fluorescence profile; GSH beads flow cytometry, compound fluorescence 488/530 nm; stronger effect = higher value; fluorescence (KMESF) at 10 µM; 190,000 compounds, 0.25% hits; in the data active = fluorescence above about 89;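 also: glutathione beads carrying GST-tagged Bcl family fusion proteins plus one bare bead set; values are compound well signal with DMSO vehicle wells as background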
RGS7-Gao: human RGS7-Galphao interaction regulation; binding response (% of control), % at 10 µM; Multiplexed bead flow cytometry, RGS7-Galphao binding; actives lie on both sides; AID 1439; 220,000 compounds, 0.35% hits; in the data active = binding response below about 49% or above about 150%; inconclusive = no clear call, values can overlap the other calls; inactive = in between;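 also: fluorescent Galphao held in activated GDP-AlF4 state binding bead-coupled RGS7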
Target sequence (P09471 whole entry, looked up): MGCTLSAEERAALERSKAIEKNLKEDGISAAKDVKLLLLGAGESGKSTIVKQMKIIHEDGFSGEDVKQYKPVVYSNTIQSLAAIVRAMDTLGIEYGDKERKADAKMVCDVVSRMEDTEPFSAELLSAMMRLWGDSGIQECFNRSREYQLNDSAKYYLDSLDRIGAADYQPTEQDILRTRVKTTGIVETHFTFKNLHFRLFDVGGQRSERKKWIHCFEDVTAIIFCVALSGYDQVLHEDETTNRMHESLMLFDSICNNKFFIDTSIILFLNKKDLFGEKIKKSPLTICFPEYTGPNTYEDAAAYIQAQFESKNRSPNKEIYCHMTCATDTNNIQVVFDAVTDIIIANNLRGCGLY
Avidin fluor: compound fluoresces at 488/530 nm on avidin beads; fluorescence (KMESF) at 10 µM; compound fluorescence 488/530 nm, flow cytometry; stronger effect = higher value; 220,000 compounds, 0.38% hits; in the data active = fluorescence above about 47
RGS8-Gao: modulates binding of RGS8 to human Galphao; P09471; multiplexed bead flow cytometry; actives lie on both sides; 220,000 compounds, 0.34% hits; response (percent of control binding), % at 10 µM; in the data active = response below about 60% or above about 140%; inactive = in between;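 also: Galphao activated as the GDP aluminium fluoride complex binding bead-coupled RGS8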
RGS16-Gao HTS: RGS16-Galphao interaction regulator (human) | binding response (% of control), % at 10 µM | bead-based flow cytometry RGS16-Galphao binding, fluorescence; actives lie on both sides | 220,000 compounds, 0.38% hits | O15492+P09471 | AID 1441;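 also: Galphao activated by GDP with aluminum fluoride before binding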
RGS4-Gao reg: modulates binding of RGS4 to human Galphao. AID 1415. 220,000 compounds, 0.33% hits. binding response (% of control), % at 10 µM. Multiplexed bead flow cytometry; actives lie on both sides. P09471; in the data active = binding response below about 49% or above about 150%; inactive = in between;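 also: fluorescent Galphao activated with aluminum fluoride binding bead-coupled RGS4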
RGS4-Gao HTS: regulators of human RGS4-Galphao interaction | shares compounds with RGS16-Gao HTS | 1,600 compounds, 99% hits | AID 1504 | RGS4–Galpha-o binding response, % at 10 µM | multiplexed bead flow cytometry, RGS–Galpha-o binding;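 also: fluorescently labeled Galpha-o bound to GDP with aluminium fluoride binding biotinylated RGS beads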
Biotin-avidin: biotin-avidin bead binding disruption counter-screen. shares compounds with RGS16-Gao HTS. AID 1783. streptavidin beads, fluorescein-biotin binding, flow cytometry. inhibition, % at 10 µM. 1,700 tested, under 10 active;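 active = inhibition above 50%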;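 also: median green fluorescence of gated singlet beads compared with DMSO control wells; 0% = DMSO wells and 100% = complete loss of bead fluorescence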
RGS8-Gao confirm: confirmation of regulators of human RGS8-Galphao interaction. shares compounds with RGS16-Gao HTS. bead-based flow cytometry RGS8-Galphao binding, fluorescence; actives lie on both sides. AID 1836. 1,700 compounds, 3% hits. binding response (% of control), % at 10 µM; in the data active = binding response below about 72% or above about 130%; inactive = in between;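 also: Galphao activated as GDP AlF4 complex before binding bead RGS8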
RGS7-Gao single: confirmation of regulators of human RGS7-Galphao interaction; shares compounds with RGS16-Gao HTS; 1,700 compounds, 7.8% hits; response (percent of control binding), % at 10 µM; bead-based flow cytometry RGS7-Galphao binding; actives lie on both sides; in the data active = response below about 75% or above about 130%; inactive = in between;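 also: fluorescent Galphao activated with GDP and aluminum fluoride binding bead-coupled RGS7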
RGS16-Gao single: confirmation of regulators of human RGS16-Galphao interaction; bead-based flow cytometry, RGS16-Galphao binding; actives lie on both sides; 1,700 compounds, 4% hits; shares compounds with RGS16-Gao HTS; response (% of control binding), % at 10 µM; in the data active = response below about 74% or above about 130%; inactive = in between;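 also: Galphao activated as the GDP aluminium fluoride complex binding bead-coupled RGS16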
RGS4-Gao confirm: confirmation of regulators of human RGS4-Galphao interaction | shares compounds with RGS16-Gao HTS | RGS4-Galphao binding, multiplexed bead flow cytometry; actives lie on both sides | binding response (% of control), % at 10 µM | 1,700 compounds, 4% hits | AID 1840; in the data active = binding response below about 74% or above about 130%; inactive = in between
RGS19-Gao single: RGS19-Galphao interaction regulation, single point confirmation | response (percent of control binding), % at 10 µM | 1,700 compounds, 5% hits | shares compounds with RGS16-Gao HTS | bead-based flow cytometry RGS19-Galphao binding; actives lie on both sides; in the data active = response below about 50% or above about 160%; inactive = in between;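 also: 100% = no compound control and 0% = blank background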
Target sequence (P09471 whole entry, looked up): as above
Target sequence (P49795 whole entry, looked up): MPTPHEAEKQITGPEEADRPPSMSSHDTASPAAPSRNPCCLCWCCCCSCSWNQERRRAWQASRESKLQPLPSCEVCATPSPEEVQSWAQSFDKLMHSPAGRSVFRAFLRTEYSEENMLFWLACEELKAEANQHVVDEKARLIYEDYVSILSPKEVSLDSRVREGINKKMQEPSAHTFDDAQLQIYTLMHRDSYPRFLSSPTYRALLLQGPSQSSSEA
Starred values were filed as active, the others as inactive; [ ] = another dose, or the depositor's remark. An excerpt weighted towards active compounds, which were near 1.2% of everything screened. Unless noted, no rule for the calls is given here.

Results for Nc1nc(-c2c[nH]c3ccccc23)cs1 ?
GSH fluor: 39; RGS7-Gao: 101.7; Avidin fluor: 36; RGS8-Gao: 98.9; RGS16-Gao HTS: 100.1; RGS4-Gao reg: 99.3

How did c1ccc(Oc2cccc(CN3CCOCC3)c2)cc1 do in these assays?
GSH fluor: 14; RGS7-Gao: 101.6; Avidin fluor: 15; RGS8-Gao: 96.7; RGS16-Gao HTS: 96.0; RGS4-Gao reg: 98.5

Results for Cc1ccc(CNC(=S)NCc2ccncc2)cc1 ?
GSH fluor: 14; RGS7-Gao: 93.7; Avidin fluor: 9; RGS8-Gao: 95.8; RGS16-Gao HTS: 95.0; RGS4-Gao reg: 91.2

What do the screens show for `c1ccc(-c2nc(-c3ccco3)n3ccccc23)cc1`?
GSH fluor: 20; RGS7-Gao: 0.6*; Avidin fluor: -2; RGS8-Gao: 7.9*; RGS16-Gao HTS: -2.4*; RGS4-Gao reg: -6.6*; Biotin-avidin: 1.4; RGS8-Gao confirm: 89.8; RGS7-Gao single: 87.5; RGS16-Gao single: 91.3; RGS4-Gao confirm: 96.6; RGS19-Gao single: 82.9

Results for c1coc(CNC2CCCCC2)c1 ?
GSH fluor: 14; RGS7-Gao: 95.4; Avidin fluor: 6; RGS8-Gao: 92.7; RGS16-Gao HTS: 90.8; RGS4-Gao reg: 96.4

Results for CCc1nc(SCc2ccc(F)cc2)n[nH]1 ?
GSH fluor: 10; RGS7-Gao: 100.8; Avidin fluor: 21; RGS8-Gao: 103.0; RGS16-Gao HTS: 102.9; RGS4-Gao reg: 98.0

Results for C=Cn1nc(C)c2ccccc2c1=O ?
GSH fluor: 31; RGS7-Gao: 14.0*; Avidin fluor: 0; RGS8-Gao: 15.6*; RGS16-Gao HTS: 17.5*; RGS4-Gao reg: 24.6*; Biotin-avidin: 1.2; RGS8-Gao confirm: 99.1; RGS7-Gao single: 100.2; RGS16-Gao single: 98.8; RGS4-Gao confirm: 99.0; RGS19-Gao single: 103.9

Results for CC(=O)N1CCN(c2ccc(NCc3cccs3)cc2)CC1 ?
GSH fluor: 18; RGS7-Gao: 40.3*; Avidin fluor: 3; RGS8-Gao: 45.7*; RGS16-Gao HTS: 30.5; RGS4-Gao reg: 49.6*; Biotin-avidin: 1.4; RGS8-Gao confirm: 105.2; RGS7-Gao single: 103.5; RGS16-Gao single: 101.3; RGS4-Gao confirm: 99.4; RGS19-Gao single: 108.0

How did O=C(C1CCN(S(=O)(=O)c2cccnc2)CC1)N1CCN(c2cccc(Cl)c2)CC1 do in these assays?
GSH fluor: 25; RGS7-Gao: 10.7*; Avidin fluor: 1; RGS8-Gao: 26.6*; RGS16-Gao HTS: 62.4; RGS4-Gao reg: 35.4*; Biotin-avidin: -0.9; RGS8-Gao confirm: 99.2; RGS7-Gao single: 99.2; RGS16-Gao single: 101.0; RGS4-Gao confirm: 99.1; RGS19-Gao single: 95.1

How did Cc1cc(C)n(-c2cc(N3CCN(C(=O)c4cccc(Br)c4)CC3)ccc2[N+](=O)[O-])n1 do in these assays?
GSH fluor: 25; RGS7-Gao: 101.7; Avidin fluor: 11; RGS8-Gao: 101.8; RGS16-Gao HTS: 103.8; RGS4-Gao reg: 100.2

Results for COC(OC)c1ccnc(-c2ccc(OC(=O)c3cccs3)cc2)n1 ?
GSH fluor: 11; RGS7-Gao: inconclusive; Avidin fluor: 0; RGS8-Gao: 15.1*; RGS16-Gao HTS: 13.2*; RGS4-Gao reg: 23.1*; Biotin-avidin: 1.1; RGS8-Gao confirm: 103.3; RGS7-Gao single: 102.4; RGS16-Gao single: 103.0; RGS4-Gao confirm: 103.9; RGS19-Gao single: 97.6

How did COc1ccc2nc(N/C(N)=N/C(=S)Nc3cccc(C)c3)nc(C)c2c1 do in these assays?
GSH fluor: 17

What do the screens show for `O=C(Cn1nc(-c2ccccc2)nc1-c1ccccc1)N1CCOCC1`?
GSH fluor: 14; RGS7-Gao: 110.6; Avidin fluor: 11; RGS8-Gao: 110.1; RGS16-Gao HTS: 129.8; RGS4-Gao reg: 106.2

How did COc1cccc2c1NC(C(=O)O)C1CC=CC21 (stereo not given) do in these assays?
GSH fluor: 6; RGS7-Gao: 36.2*; Avidin fluor: 6; RGS8-Gao: 54.1*; RGS16-Gao HTS: 63.3; RGS4-Gao reg: 69.9; RGS4-Gao HTS: 69.9*; Biotin-avidin: 0.1; RGS8-Gao confirm: 100.4; RGS7-Gao single: 76.0; RGS16-Gao single: 96.4; RGS4-Gao confirm: 89.3; RGS19-Gao single: 94.4

What do the screens show for `COc1ccc(CNC(=O)CN(CC2CCCO2)C(=O)CNS(=O)(=O)c2ccc(C)cc2)cc1` (stereo not given)?
GSH fluor: 13; RGS7-Gao: 99.3; Avidin fluor: 15; RGS8-Gao: 99.2; RGS16-Gao HTS: 103.0; RGS4-Gao reg: 94.7

How did COC(=O)Cc1ccc(NC(=S)NNC(=O)c2ccccc2Br)cc1 do in these assays?
GSH fluor: 8; RGS7-Gao: 102.5; Avidin fluor: 3; RGS8-Gao: 103.5; RGS16-Gao HTS: 113.9; RGS4-Gao reg: 104.1

How did Cc1cc(N2CCN(c3nnnn3-c3ccccc3)CC2)n2ncnc2n1 do in these assays?
GSH fluor: 31; RGS7-Gao: 119.9; Avidin fluor: 3; RGS8-Gao: 140.1*[activator]; RGS16-Gao HTS: 553.7; RGS4-Gao reg: 130.9; RGS4-Gao HTS: 130.9*; Biotin-avidin: 0.1; RGS8-Gao confirm: 95.5; RGS7-Gao single: 84.8; RGS16-Gao single: 95.4; RGS4-Gao confirm: 90.0; RGS19-Gao single: 110.7

Bioassay records as filed in PubChem.
